Results filed as inconclusive are left out. Where a call stands in place of a potency, no number is given. Calls of active or inactive are those of the source. The call rests on the fitted dose curve; in most records, active means well fitted inhibition curve with a large enough effect; inconclusive means small, poorly fitted or top-dose-only effect; inactive means flat fitted curve, though single readings scatter.

The first assay deals with ATS95. Description: qHTS profiling for inhibitors of Plasmodium falciparum proliferation (AID 504749). Further: nearly all actives have a fitted effect of over 60% in size. The note with it: P. falciparum in erythrocytes, SYBR Green DNA, 72 h; series mostly up to 28.7 µM. In a few lines: (§1)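 Quantitative HTS: compounds pinned into medium, infected erythrocytes added (0.3% parasitemia, 2.5% hematocrit), 72 h culture at 37 C under 5% CO2. Saponin/Triton lysis with SYBR Green I, overnight RT, then fluorescence read.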
Take `[O-][n+]1cccc(CO)c1`: the Potency result is “inactive”.
Still for that read-out and setting: the entry for `Cc1cccc(C)c1NC(=O)CN(CC(=O)O)CC(=O)O` is “inactive”; for `O=C(O)[C@@H]1CSCN1` it is “inactive”; for `COc1cc2[nH]c(=O)[nH]c(=O)c2cc1OC` it is “inactive”.
Same read-out and setting: to `N[C@@H](CSCCCO)C(=O)O` belongs “inactive”; to `O=c1[nH]c(=O)c2[nH]c(=O)[nH]c2[nH]1`, “inactive”.
The same measure, in the same setting: the entry for `CCCCCCCCCCCCCCCCCCOCC(O)CO` (stereo not drawn) is “inactive”; for `O=C(O)c1ccccc1-c1ccc(C(F)(F)F)cc1` it is “inactive”.
For the compound `C[C@](N)(Cc1ccc(O)cc1)C(=O)O`, the Potency entry was “inactive”.
Still for that read-out and setting: to `O=C1OC(OC(=O)c2cccnc2Nc2cccc(C(F)(F)F)c2)c2ccccc21` (stereo not drawn) belongs “inactive”; to `Nc1ccc(S(=O)(=O)Nc2ccccc2)cc1`, “inactive”.
Same read-out and setting: the entry for `NC(=O)NNc1ccccc1` is “inactive”.
Still for that read-out and setting: to `CC1(C)[C@@H]2CC[C@@]1(C)C(=O)C2` belongs “inactive”.
Consider `CCC(=O)Nc1ccc(O)cc1`, for which the Potency result was “inactive”.
Still for that read-out and setting: the entry for `CC1(C)CO[C@@H](CC(=O)O)CN1` is “inactive”.
As for `CCCCc1ncc(/C=C(\Cc2cccs2)C(=O)O)n1Cc1ccc(C(=O)O)cc1`, the Potency entry is “inactive”.
On the same count and under the same terms, to `NCCNCCNCCNCCN` belongs “inactive”; to `CCN(CC)CCSC(=O)C(c1ccccc1)c1ccccc1`, “inactive”.
Still for that read-out and setting: to `C=Cc1c(C)c2cc3[nH]c(cc4nc(cc5nc(cc1[nH]2)C(C)=C5CCC(=O)O)C(CCC(=O)O)=C4C)c(C)c3C=C` belongs “inactive”.
The same measure, in the same setting: the entry for `NCC(=O)CCC(=O)O` is “inactive”; for `COc1cc(C(=O)N2CCOCC2)cc(OC)c1OC` it is “inactive”; for `Cc1cccc(Nc2cc(Cl)nc(SCC(=O)O)n2)c1C` it is “inactive”.
Take `O=C(O)COc1nn(Cc2ccccc2)c2ccccc12`: the Potency entry is “inactive”.
Same read-out and setting: to `CC(=O)NC(Cc1ccccc1)C(=O)O` (stereo not drawn) belongs “inactive”; to `Cc1cc(CC(=O)O)n(C)c1C(=O)c1ccc(Cl)cc1`, “inactive”; to `CCCOC(=O)c1ccccc1`, “inactive”.
The same measure, in the same setting: the entry for `CCCCC(CC)COC(=O)c1ccccc1O` (stereo not drawn) is “inactive”; for `Oc1cccc(O)c1` it is “inactive”; for `CC(=O)CCC(=O)O` it is “inactive”.
As to `COc1cc(C)c(Cc2cnc(N)nc2N)cc1OC`, the Potency result was “inactive”.
On to `CCN(CC)CCNC(=O)c1cc(Cl)c(N)cc1OC`, for which the Potency result was “inactive”.
On to `CCCn1cnc2c1c(=O)n(CCCCC(C)=O)c(=O)n2C`, for which the Potency result is “inactive”.
Still for that read-out and setting: the entry for `O=C1c2c(O)cccc2Cc2cccc(O)c21` is “inactive”.
Still for that read-out and setting: to `Cc1ncc(COP(=O)(O)O)c(C=O)c1O` belongs “inactive”; to `O=c1cc(CO)occ1O`, “inactive”.
Same read-out and setting: the entry for `COc1ccc2c(c1)C(=O)N(CCc1ccc(S(=O)(=O)NC(=O)NC3CCCCC3)cc1)C(=O)C2(C)C` is “inactive”.

A further assay has as its system C2A. The description is as above. To be noted: P. falciparum in erythrocytes, SYBR Green DNA, 72 h; series mostly up to 28.7 µM. In a few lines:
as §1
In the case of `[O-][n+]1cccc(CO)c1`, the Potency entry was “inactive”.
On the same count and under the same terms, the entry for `Cc1cccc(C)c1NC(=O)CN(CC(=O)O)CC(=O)O` is “inactive”; for `O=C(O)[C@@H]1CSCN1` it is “inactive”.
Take `COc1cc2[nH]c(=O)[nH]c(=O)c2cc1OC`: the Potency entry is “inactive”.
Still for that read-out and setting: to `N[C@@H](CSCCCO)C(=O)O` belongs “inactive”; to `O=c1[nH]c(=O)c2[nH]c(=O)[nH]c2[nH]1`, “inactive”; to `CCCCCCCCCCCCCCCCCCOCC(O)CO` (stereo not drawn), “inactive”.
Still for that read-out and setting: to `O=C(O)c1ccccc1-c1ccc(C(F)(F)F)cc1` belongs “inactive”; to `C[C@](N)(Cc1ccc(O)cc1)C(=O)O`, “inactive”.
The same measure, in the same setting: to `O=C1OC(OC(=O)c2cccnc2Nc2cccc(C(F)(F)F)c2)c2ccccc21` (stereo not drawn) belongs “inactive”.
Consider `Nc1ccc(S(=O)(=O)Nc2ccccc2)cc1`, for which the Potency entry is “inactive”.
Same read-out and setting: the entry for `NC(=O)NNc1ccccc1` is “inactive”; for `CC1(C)[C@@H]2CC[C@@]1(C)C(=O)C2` it is “inactive”; for `CCC(=O)Nc1ccc(O)cc1` it is “inactive”.
For `CC1(C)CO[C@@H](CC(=O)O)CN1`, the Potency entry is “inactive”.
Still for that read-out and setting: to `CCCCc1ncc(/C=C(\Cc2cccs2)C(=O)O)n1Cc1ccc(C(=O)O)cc1` belongs “inactive”.
Take `NCCNCCNCCNCCN`: the Potency result is “inactive”.
Still for that read-out and setting: the entry for `CCN(CC)CCSC(=O)C(c1ccccc1)c1ccccc1` is “inactive”.
Still for that read-out and setting: to `C=Cc1c(C)c2cc3[nH]c(cc4nc(cc5nc(cc1[nH]2)C(C)=C5CCC(=O)O)C(CCC(=O)O)=C4C)c(C)c3C=C` belongs “inactive”; to `NCC(=O)CCC(=O)O`, “inactive”.
Still for that read-out and setting: to `COc1cc(C(=O)N2CCOCC2)cc(OC)c1OC` belongs “inactive”.
On to `Cc1cccc(Nc2cc(Cl)nc(SCC(=O)O)n2)c1C`, for which the Potency entry was “inactive”.
Same read-out and setting: the entry for `O=C(O)COc1nn(Cc2ccccc2)c2ccccc12` is “inactive”; for `CC(=O)NC(Cc1ccccc1)C(=O)O` (stereo not drawn) it is “inactive”; for `Cc1cc(CC(=O)O)n(C)c1C(=O)c1ccc(Cl)cc1` it is “inactive”.
Consider `CCCOC(=O)c1ccccc1`, for which the Potency result is “inactive”.
For the compound `CCCCC(CC)COC(=O)c1ccccc1O` (stereo not drawn), the Potency entry was “inactive”.
The same measure, in the same setting: the entry for `Oc1cccc(O)c1` is “inactive”; for `CC(=O)CCC(=O)O` it is “inactive”; for `COc1cc(C)c(Cc2cnc(N)nc2N)cc1OC` it is “inactive”.
Still for that read-out and setting: to `CCN(CC)CCNC(=O)c1cc(Cl)c(N)cc1OC` belongs “inactive”; to `CCCn1cnc2c1c(=O)n(CCCCC(C)=O)c(=O)n2C`, “inactive”; to `O=C1c2c(O)cccc2Cc2cccc(O)c21`, “inactive”.
Regarding `Cc1ncc(COP(=O)(O)O)c(C=O)c1O`, the Potency result is “inactive”.
On the same count and under the same terms, the entry for `O=c1cc(CO)occ1O` is “inactive”.
On the same count and under the same terms, the entry for `COc1ccc2c(c1)C(=O)N(CCc1ccc(S(=O)(=O)NC(=O)NC3CCCCC3)cc1)C(=O)C2(C)C` is “inactive”.

The test system of the next assay is CP185. The description is as above. The note with it: P. falciparum in erythrocytes, SYBR Green DNA, 72 h; series mostly up to 28.7 µM. In a few lines: as §1
With `[O-][n+]1cccc(CO)c1`, the Potency entry was “inactive”.
On the same count and under the same terms, the entry for `Cc1cccc(C)c1NC(=O)CN(CC(=O)O)CC(=O)O` is “inactive”; for `O=C(O)[C@@H]1CSCN1` it is “inactive”.
On the same count and under the same terms, to `COc1cc2[nH]c(=O)[nH]c(=O)c2cc1OC` belongs “inactive”.
Same read-out and setting: to `N[C@@H](CSCCCO)C(=O)O` belongs “inactive”.
Regarding `O=c1[nH]c(=O)c2[nH]c(=O)[nH]c2[nH]1`, the Potency entry was “inactive”.
The same measure, in the same setting: to `CCCCCCCCCCCCCCCCCCOCC(O)CO` (stereo not drawn) belongs “inactive”.
Same read-out and setting: to `O=C(O)c1ccccc1-c1ccc(C(F)(F)F)cc1` belongs “inactive”; to `C[C@](N)(Cc1ccc(O)cc1)C(=O)O`, “inactive”; to `O=C1OC(OC(=O)c2cccnc2Nc2cccc(C(F)(F)F)c2)c2ccccc21` (stereo not drawn), “inactive”.
Still for that read-out and setting: the entry for `Nc1ccc(S(=O)(=O)Nc2ccccc2)cc1` is “inactive”; for `NC(=O)NNc1ccccc1` it is “inactive”.
Take `CC1(C)[C@@H]2CC[C@@]1(C)C(=O)C2`: the Potency entry is “inactive”.
On the same count and under the same terms, the entry for `CCC(=O)Nc1ccc(O)cc1` is “inactive”.
On the same count and under the same terms, the entry for `CC1(C)CO[C@@H](CC(=O)O)CN1` is “inactive”.
Take `CCCCc1ncc(/C=C(\Cc2cccs2)C(=O)O)n1Cc1ccc(C(=O)O)cc1`: the Potency result is “inactive”.
As for `NCCNCCNCCNCCN`, the Potency result was “inactive”.
As to `CCN(CC)CCSC(=O)C(c1ccccc1)c1ccccc1`, the Potency entry was “inactive”.
In the case of `C=Cc1c(C)c2cc3[nH]c(cc4nc(cc5nc(cc1[nH]2)C(C)=C5CCC(=O)O)C(CCC(=O)O)=C4C)c(C)c3C=C`, the Potency entry is “inactive”.
Still for that read-out and setting: the entry for `NCC(=O)CCC(=O)O` is “inactive”; for `COc1cc(C(=O)N2CCOCC2)cc(OC)c1OC` it is “inactive”; for `Cc1cccc(Nc2cc(Cl)nc(SCC(=O)O)n2)c1C` it is “inactive”.
On the same count and under the same terms, the entry for `O=C(O)COc1nn(Cc2ccccc2)c2ccccc12` is “inactive”; for `CC(=O)NC(Cc1ccccc1)C(=O)O` (stereo not drawn) it is “inactive”.
Still for that read-out and setting: the entry for `Cc1cc(CC(=O)O)n(C)c1C(=O)c1ccc(Cl)cc1` is “inactive”; for `CCCOC(=O)c1ccccc1` it is “inactive”; for `CCCCC(CC)COC(=O)c1ccccc1O` (stereo not drawn) it is “inactive”.
As to `Oc1cccc(O)c1`, the Potency entry is “inactive”.
Still for that read-out and setting: to `CC(=O)CCC(=O)O` belongs “inactive”; to `COc1cc(C)c(Cc2cnc(N)nc2N)cc1OC`, “inactive”.
As for `CCN(CC)CCNC(=O)c1cc(Cl)c(N)cc1OC`, the Potency result is “inactive”.
The same measure, in the same setting: the entry for `CCCn1cnc2c1c(=O)n(CCCCC(C)=O)c(=O)n2C` is “inactive”; for `O=C1c2c(O)cccc2Cc2cccc(O)c21` it is “inactive”.
Regarding `Cc1ncc(COP(=O)(O)O)c(C=O)c1O`, the Potency entry was “inactive”.
Still for that read-out and setting: the entry for `O=c1cc(CO)occ1O` is “inactive”; for `COc1ccc2c(c1)C(=O)N(CCc1ccc(S(=O)(=O)NC(=O)NC3CCCCC3)cc1)C(=O)C2(C)C` it is “inactive”.

(Values after PubChem BioAssay (NCATS).)
